# MPTP inh = blocks calcium-induced mitochondrial swelling; isolated mouse mitochondria, Ca2+ swelling absorbance, 30 min; inhibition, % at 10 µM; 1.4% of 360,000 active;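 active = inhibition of 50% or more, scaled per plate between neutral and stimulator controls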
# ADAM17 inh = inhibitors of human ADAM17; inhibition, % at 6.95 µM; recombinant ADAM17, EDANS/DABCYL FRET peptide cleavage; P78536; 0.83% of 370,000 active;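 active = inhibition above the mean of compounds lying between control limits plus 3 SD, set per campaign, cut at about 8.5% in these data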
# ADAM10 inh = inhibitors of human ADAM10. O14672. recombinant ADAM10, EDANS/DABCYL FRET peptide cleavage, 3 h. inhibition, % at 7 µM. 0.62% of 370,000 active;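 active = inhibition above a per-campaign cutoff equal to the mean of compounds falling between control-based bounds plus 3 SD, cut at about 20% in these data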
# proKLK7 act = activates the human kallikrein-7 zymogen; P49862; activation, % at 7 µM; purified proKLK7, EDANS-DABCYL substrate fluorescence; 100% is mature enzyme control, 0% vehicle; AID 652039; 0.9% of 370,000 active;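 active = activation above the mean of all tested compounds plus 3 SD, computed per campaign excluding outliers beyond control limits, cut at about 13% in these data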
# rCAG binder = molecules binding r(CAG) RNA repeats; r(CAG) RNA repeat, TO-PRO-1 dye displacement fluorescence; inhibition, % at 3 µM; 1.3% of 370,000 active;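 active = inhibition above the plate cutoff, the mean of all test compounds on that plate plus 3 SD, cut at about 35% in these data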;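 note: higher means more dye released from RNA so lower well fluorescence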
# DSG3 Ab inh = inhibitors of pemphigus antibody binding to human desmoglein-3; 0.48% of 310,000 active; DSG3-coupled beads, scFv-anti-DSG3-GFP binding, flow cytometry; stronger effect = lower value; binding (percent of control), % at 10 µM;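 active = binding more than 3 SD below its plate's average and above zero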;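 note: hits lower antibody fragment binding to DSG3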
# Target sequence (P32926 whole entry, looked up, the tested form may be a part): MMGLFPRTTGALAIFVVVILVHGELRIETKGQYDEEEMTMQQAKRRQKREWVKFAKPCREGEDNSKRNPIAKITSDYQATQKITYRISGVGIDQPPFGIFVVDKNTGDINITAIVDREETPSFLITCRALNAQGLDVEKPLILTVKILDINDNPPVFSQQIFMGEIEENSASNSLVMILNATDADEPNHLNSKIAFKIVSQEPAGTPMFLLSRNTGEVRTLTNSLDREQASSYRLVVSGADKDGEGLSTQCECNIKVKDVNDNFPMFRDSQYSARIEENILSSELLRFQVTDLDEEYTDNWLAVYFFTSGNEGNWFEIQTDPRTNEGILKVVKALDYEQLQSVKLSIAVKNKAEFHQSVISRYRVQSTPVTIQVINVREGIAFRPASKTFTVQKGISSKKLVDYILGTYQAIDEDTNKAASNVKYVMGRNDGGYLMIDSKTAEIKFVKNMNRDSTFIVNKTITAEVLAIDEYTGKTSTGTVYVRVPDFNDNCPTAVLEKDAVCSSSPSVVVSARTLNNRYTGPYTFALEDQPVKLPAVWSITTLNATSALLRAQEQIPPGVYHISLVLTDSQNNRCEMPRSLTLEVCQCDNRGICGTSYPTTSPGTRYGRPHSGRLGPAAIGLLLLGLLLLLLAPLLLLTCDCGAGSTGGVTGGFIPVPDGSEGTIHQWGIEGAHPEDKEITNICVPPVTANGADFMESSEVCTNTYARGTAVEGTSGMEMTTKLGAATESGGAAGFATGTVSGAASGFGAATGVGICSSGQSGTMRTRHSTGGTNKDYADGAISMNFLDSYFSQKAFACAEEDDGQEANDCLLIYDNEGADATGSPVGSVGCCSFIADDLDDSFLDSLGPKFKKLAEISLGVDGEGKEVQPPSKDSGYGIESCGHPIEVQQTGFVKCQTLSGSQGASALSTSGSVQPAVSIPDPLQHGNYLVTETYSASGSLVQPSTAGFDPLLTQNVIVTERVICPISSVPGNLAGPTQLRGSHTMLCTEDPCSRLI
# MPTP counter = membrane potential counter-screen of mitochondrial pore inhibitors; inhibition, % at 10 µM; AID 624504; isolated mitochondria, Rhodamine 123 fluorescence; shares compounds with MPTP inh; 78% of 5,000 active; in the data active = inhibition above about 22%
# Numbers stand for hits; - = inactive; . = no result shown. Compounds with a hit are over-represented: about 4.7% of the library has one in this group of screens.
SMILES,MPTP inh,ADAM17 inh,ADAM10 inh,proKLK7 act,rCAG binder,DSG3 Ab inh,MPTP counter
CCCc1cc(C(=O)Cc2ccc(F)cc2)c(O)cc1O,-,-,-,-,-,-,.
N=C1S/C(=C\c2cccc3ccccc23)C(=O)N1c1ccc(F)cc1,94,-,-,-,-,-,20
Cc1onc(-c2ccccc2)c1C(=O)NCc1ccco1,-,-,-,-,-,-,.
CCOC(=O)c1sc(NC(=O)Nc2cccc(Cl)c2)cc1C,79,-,-,-,-,-,49
CCCSc1nnc(NC(=O)Nc2ccc(C)cc2)s1,59.9,-,-,-,-,-,75.2
CC(C)c1ccc(C(CC(=O)O)NC(=O)c2cccs2)cc1 (stereo not drawn),-,-,-,-,-,-,.
COc1ccc(C2/C=C\CN(C(=O)Nc3ccc(C(F)(F)F)cc3)CC(=O)N2Cc2ccc(F)cc2)cc1 (stereo not drawn),102.9,.,.,.,.,-,100.1
OC(CN1CCCCCC1)CN(c1ccccc1)c1ccccc1 (stereo not drawn),67.1,-,-,-,-,-,51.1
C=CCn1c(C)cc(C(=O)CSc2nc3ccccc3c(=O)[nH]2)c1C,-,-,-,-,-,-,.
C/C=C/c1ccc(OCC(=O)Nc2cc(Cl)ccc2-n2cncn2)c(OC)c1,-,-,-,-,-,-,.
CCC[C@H]1[C@@H](OC(=O)NCc2ccc(OC)cc2)CC[C@@]23CCCN2C(=O)CCC[C@@H]13,.,-,-,.,.,.,.
Cc1ccc(NC(=S)NC(NC(=O)c2ccccc2C)C(Cl)(Cl)Cl)c(C)c1 (stereo not drawn),93,-,-,-,-,-,82
CN1CCCCC(NC(=O)CCl)C1=O (stereo not drawn),.,-,-,-,-,.,.
Cc1ccc2nc(SC(C(=O)Nc3ccc(F)cc3)c3ccccc3)[nH]c2c1 (stereo not drawn),77,-,-,-,-,-,86
Cc1cccc(NC(=S)NC2CCSc3ccccc32)c1 (stereo not drawn),-,-,-,-,-,.,.
O=C(Nc1cccc(Cl)c1)Nc1nc(-c2ccc(Cl)cc2)cs1,92.2,-,-,-,-,-,93.6
Oc1cccc2c(NC(=S)Nc3ccc(SC(F)F)cc3)cccc12,87.6,-,-,-,-,-,88.1
CCC(C(=O)NC(C)(C)C)n1c(C(c2ccccc2)c2ccccc2)nc2ccccc21 (stereo not drawn),-,-,-,-,-,.,.
CC(=O)c1cccc(NC(=O)C2=CC(c3cccs3)=NS(=O)(=O)N2C)c1,-,-,-,-,-,.,.
CCC1SC(=NC(=O)c2ccc(Cl)c(Cl)c2)NC1=O (stereo not drawn),76.0,-,-,-,-,-,100.3
c1coc(Cn2c(-c3ccco3)nc3ccccc32)c1,51,-,-,-,-,-,-
COc1ccc(-c2csc(Nc3ncccc3C)n2)cc1OC,-,-,-,-,-,-,.
Cc1ccc(S(=O)(=O)N2C(c3cccc(Cl)c3)CC=C(C(=O)O)C2c2cccc(Cl)c2)cc1 (stereo not drawn),-,-,-,-,-,.,.
CCCCN1C(=O)C(CC(=O)NCCc2ccccn2)CC(C(=O)N2CCOCC2)=C1C (stereo not drawn),-,-,-,-,-,-,.
FC(F)(F)c1nc(SCc2ccc(Cl)cc2Cl)n[nH]1,63,-,-,-,-,-,90
SMILES,MPTP inh,ADAM17 inh,ADAM10 inh,proKLK7 act,rCAG binder,DSG3 Ab inh,MPTP counter
O=C(N/N=C1\CC2CC=CC12)c1ccc(COc2ccccc2)cc1 (stereo not drawn),-,-,-,-,-,-,.
Cc1cc(C)n(CCNC(=O)c2cc(COc3ccc4ncccc4c3)on2)n1,63.4,-,-,-,-,-,37.3
COc1ccccc1C(=O)NC(=S)NNC(=O)c1sc2ccccc2c1Cl,95.1,-,-,-,-,-,-
CCOC(=O)CSc1ccc(-c2nc3cc(C)c(C)cc3[nH]2)cn1,-,-,-,-,-,-,.
O=C(Nc1ccc2ccccc2c1)C(c1ccccc1)C1CCCC1 (stereo not drawn),78.9,-,-,-,-,-,62.4
O=C(NCc1csc(-c2cccs2)n1)Nc1cccc(Cl)c1,76.2,-,-,-,-,.,81.8

# Compound activity deposited in PubChem by several laboratories.
